Screens: PubChem BioAssay, National Center for Advancing Translational Sciences (NCATS)
KB-V1 MDR tox – qHTS assay for MDR1-selective chemotherapeutics: Primary screen using the drug-selected MDR subline cells KB-V1 | KB-V1 MDR cells viability, CellTiter-Glo, 72 h | Potency, µM (series often up to 46.1 µM), usual class: cytotoxic | actives 3.4% (n = 400,000) | AID 1347076, 2019; note: nearly all actives have a fitted effect of over 60% in size
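KB-V1, DMEM (no phenol red) + 10% FBS; cpd pin-transferred, titration series; 72 h, 37 degrees C; CellTiter-Glo, luminescence. Data normalized, curve-fit.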
KB-3-1 tox – qHTS assay for MDR1-selective chemotherapeutics: Primary screen using the parental adenocarcinoma cell KB-3-1 | KB-3-1 viability, CellTiter-Glo ATP luminescence, 72 h | Potency, µM (titrated, usually from 46.1 µM), actives largely listed as cytotoxic | actives 1.4% (n = 400,000) | AID 1347075, 2019; note: nearly all actives have a fitted effect of over 60% in size
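Parental KB-3-1 adenocarcinoma cells in phenol-red-free DMEM with 10% FBS were pin-treated with compounds at several concentrations, incubated 72 h at 37 °C, and viability read by CellTiter-Glo luminescence; concentration-effect curves were fitted after normalization.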
HT1080 IDH1KD tx – qHTS for induction of synthetic lethality in tumor cells producing 2HG: qHTS for the HT-1080-IDH1KD cell line. HT-1080 IDH1 knockdown viability, ATP luminescence, 48 h. actives 2% (n = 360,000). Potency, µM (series often up to 46.1 µM), usual class: cytotoxic
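Knockdown cells (IDH1KD HT-1080) received compounds 2 h after plating at 750 cells/well and were kept 48 h at 37 °C in 5% FBS RPMI. A CellTiter-Glo luminescence read gave % activity for curve fitting.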
HT1080-NT tox – qHTS for induction of synthetic lethality in tumor cells producing 2HG: qHTS for the HT-1080-NT fibrosarcoma cell line. AID 686970, 2013. Potency, µM (series often up to 46.1 µM), hits mostly cytotoxic. HT-1080-NT fibrosarcoma viability, CellTiter-Glo ATP luminescence, 48 h. actives 1.6% (n = 360,000);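 note: NT is the 2HG producing partner of a matched IDH1 knockdown line; nearly all actives have a fitted effect of over 55% in size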
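750 cells/well, RPMI + 5% FBS; 2 h settle, compound pin-transfer, 48 h at 37 degrees C. CellTiter-Glo 10 min RT, luminescence. Normalized to DMSO and media-only wells.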
IL-1B inflam inh – qHTS for Inhibitors of Inflammasome Signaling: IL-1-beta AlphaLISA Primary Screen | activity change, % at 57.5 µM | actives 4.7% (n = 360,000) | THP-1 LPS/ATP IL-1B secretion, AlphaLISA, 16 h; stronger effect = lower value; in the data active = activity change below about -50%; inconclusive = mostly about -30% to -49%
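THP-1 cells pretreated 1 hr with compounds (up to 57.5 uM final), then stimulated with LPS (250 ng/mL final) plus ATP (1.25 mM final); secreted IL-1B measured by AlphaLISA after 16 hr, decreased signal indicating inhibition.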
Large screens that a line does not name were inactive. The list is not random: actives were taken first. Their share in the collection is about 8.8%. Unless noted, calls come from the whole dose curve; as a rule, active = well fitted curve in the direction sought with a large enough effect; inconclusive = small, poorly fitted or top-dose-only effect, or another doubt; inactive = no such curve, though single readings can be large; an effect the other way counts as inactive or inconclusive.

COc1ccc(C)cc1NC(=O)c1cc2c(=O)n(Cc3cccnc3)ccc2nc1C	none (no result: HT1080 IDH1KD tx, HT1080-NT tox, IL-1B inflam inh)
CC(C)(C)NC(=O)NC(=O)CN1CCN(C(c2ccccc2)c2ccccc2)CC1	KB-V1 MDR tox 21µM
CCOCCCn1c(SCC(=O)OCC)nc2c(sc3ccccc32)c1=O	KB-V1 MDR tox inconclusive (no result: HT1080 IDH1KD tx, HT1080-NT tox, IL-1B inflam inh)
COc1ccc(N2CCN(Cc3nc4sc(C)c(C)c4c(=O)[nH]3)CC2)cc1	none
O=C(CCc1ccc(F)c(F)c1)NC1CCCN(Cc2ccc(Cl)cc2)C1 (stereo not drawn)	IL-1B inflam inh -78
CC1CCc2c(C(=O)NCC3CCCO3)csc2C1 (stereo not drawn)	none
COc1ccccc1Cn1c(C)c(C(=O)NCc2ccc3c(c2)OCCO3)sc1=O	KB-V1 MDR tox inconclusive
O=C(Nc1nnc(C2CC2)s1)c1n[nH]c(=O)c2ccccc12	none
CC(C)c1ccc(S(=O)(=O)/N=C2\C=C(NS(=O)(=O)c3ccccc3)C(=O)c3ccccc32)cc1	KB-V1 MDR tox inconclusive, KB-3-1 tox inconclusive, HT1080 IDH1KD tx inconclusive
COc1ccc(Nc2cc(C(=O)NCc3ccccc3)c3ccccc3n2)cc1OC	none (no result: HT1080 IDH1KD tx, HT1080-NT tox, IL-1B inflam inh)
Cc1nc(N2CCN(C(=O)c3ccco3)CC2)c2c3c(sc2n1)CC(C)CC3 (stereo not drawn)	KB-V1 MDR tox 8.2µM, HT1080 IDH1KD tx inconclusive
CCOc1ccc(/C=N/NC(=O)c2cc(-c3ccco3)nc3ccccc23)cc1	HT1080-NT tox inconclusive
Cc1cc(O)c2c(c1O)C(=O)[C@]13C(=C2O)C(=O)[C@@H]2[C@@H](O)[C@H]1[C@@H]1[C@H](O)[C@H]3C(=O)C3=C(O)c4c(O)cc(C)c(O)c4C(=O)[C@]312	KB-3-1 tox 1.2µM, HT1080 IDH1KD tx 0.92µM, HT1080-NT tox 0.73µM
Cc1cccc2cc(CN(CCN(C)C)C(=S)NCc3ccco3)c(=O)[nH]c12	none
O=C(O)c1cc([N+](=O)[O-])ccc1N1CCC(Cc2ccccc2)CC1	none
COCCOC(=O)c1c(C)n(S(=O)(=O)c2ccc(C)cc2)c2ccc(NS(=O)(=O)c3ccc(C)cc3)cc12	none (no result: HT1080 IDH1KD tx, HT1080-NT tox, IL-1B inflam inh)
CCC(=O)/C=C1/Sc2ccccc2N1CC	none
O=C(c1cn(-c2ccccc2)nc1-c1cccnc1)N1CCN(S(=O)(=O)c2ccc(Cl)cc2)CC1	none
Cc1cc(OCCCCNC(C)C)cc(C(C)C)c1	KB-V1 MDR tox 21µM
CCOP(=O)(OCC)C(C)(C)NC(=O)Nc1ccc(Cl)c(Cl)c1	KB-V1 MDR tox inconclusive, KB-3-1 tox inconclusive, IL-1B inflam inh -67
Cc1ccc(C(=O)Nc2ncc(Cc3ccc(SC(F)F)cc3)s2)cc1	KB-V1 MDR tox 1µM, KB-3-1 tox inconclusive, HT1080 IDH1KD tx 2.6µM, HT1080-NT tox 1.8µM
Cc1ccc(-n2cc(CN3CCNC(=O)CC3)c(-c3ccc(F)cc3)n2)cc1	none (no result: IL-1B inflam inh)
CC1(c2nnc(-c3cccc(Cl)c3)o2)CC(c2ccc(F)cc2)=NO1 (stereo not drawn)	KB-3-1 tox inconclusive
Cc1ccc(S(=O)(=O)Nc2ccc3nc(N)sc3c2)cc1	KB-V1 MDR tox 21µM, KB-3-1 tox inconclusive, HT1080 IDH1KD tx inconclusive
O=C(/C=C/c1ccc(Cl)cc1)c1ccc([N+](=O)[O-])o1	KB-V1 MDR tox inconclusive, KB-3-1 tox inconclusive, HT1080 IDH1KD tx 13µM, HT1080-NT tox inconclusive, IL-1B inflam inh inconclusive
Cc1ccc2sc(C)[n+](CCO)c2c1	IL-1B inflam inh -71.2
Cc1ccc2c(c1)/C(=C/c1ccccc1F)C(=O)N2	none
COc1cccc(-c2cnc3c(NC=O)cc(-c4cc(OC)c(OC)c(OC)c4)cn23)c1	KB-V1 MDR tox inconclusive, HT1080 IDH1KD tx 16µM, HT1080-NT tox inconclusive
Brc1ccc(-c2csc(NNC3=NCCCCC3)n2)cc1	KB-3-1 tox inconclusive, IL-1B inflam inh -53
OCC1OC(n2cnc3c(NCc4ccccc4O)ncnc32)C(O)C1O (stereo not drawn)	KB-V1 MDR tox 10µM, KB-3-1 tox inconclusive, HT1080 IDH1KD tx 9.2µM, HT1080-NT tox 13µM, IL-1B inflam inh -86
Nc1nc(F)cc(N2CCCCCC2)n1	none
CCN1CCN(c2cc(C)nc(-c3ccccc3O)n2)CC1	IL-1B inflam inh -69
O=C(NN=Cc1ccccc1Cl)c1ccc([N+](=O)[O-])cc1	KB-3-1 tox inconclusive, HT1080-NT tox inconclusive
Cc1nc2cc(C(=O)N3c4ccccc4CC3C)ccc2s1 (stereo not drawn)	KB-V1 MDR tox inconclusive, KB-3-1 tox 20.6µM, HT1080 IDH1KD tx 13µM, HT1080-NT tox 11.6µM
Cn1ccnc1SCc1cc(=O)[nH]c2ccccc12	none
COCCNC(=O)/C(C#N)=C/c1c(F)cccc1Cl	IL-1B inflam inh -53.6
O=C(CCN1C(=O)/C(=C/c2cccs2)SC1=S)Nc1cccc(O)c1	KB-3-1 tox inconclusive, IL-1B inflam inh -82
CN(c1ccc(F)cc1)S(=O)(=O)N1CCCC(C(=O)NCc2ccccc2Cl)C1 (stereo not drawn)	KB-3-1 tox 16µM (no result: HT1080 IDH1KD tx, HT1080-NT tox, IL-1B inflam inh)
COc1ccc(CNC(=O)C2CCN(S(=O)(=O)N3CCC4(CC3)OCCO4)CC2)c(OC)c1	HT1080 IDH1KD tx 16.4µM, HT1080-NT tox inconclusive
Cc1cc(S(=O)(=O)N2CCN(Cc3noc(CCC(=O)N4CCCCC4)n3)CC2)ccc1F	none (no result: HT1080 IDH1KD tx, HT1080-NT tox, IL-1B inflam inh)
CCCC(c1nnnn1C(C)(C)CC)N(Cc1ccco1)Cc1cc2ccc(OC)cc2[nH]c1=O (stereo not drawn)	KB-V1 MDR tox inconclusive, KB-3-1 tox inconclusive, IL-1B inflam inh inconclusive
O=c1c2sc3ccccc3c2n(Cc2ccccc2)c(=O)n1CCc1ccccc1	none (no result: HT1080 IDH1KD tx, HT1080-NT tox, IL-1B inflam inh)
CCC(c1nnnn1Cc1ccc(OC)cc1)N(CCCO)Cc1cc2cc3c(cc2[nH]c1=O)OCO3 (stereo not drawn)	none
CC(C)c1ccccc1OCC(O)CN1CCN(S(=O)(=O)c2ccc([N+](=O)[O-])cc2)CC1 (stereo not drawn)	KB-V1 MDR tox inconclusive, KB-3-1 tox 6.51µM, HT1080 IDH1KD tx inconclusive, IL-1B inflam inh -83.4
O=C(Nc1cc(SCCO)cc([N+](=O)[O-])c1)c1ccc(Br)o1	KB-V1 MDR tox 21µM, KB-3-1 tox inconclusive
CCN(CC)C(=O)CSc1nc(N)c2c3c(sc2n1)CC(C)CC3 (stereo not drawn)	KB-V1 MDR tox inconclusive, HT1080 IDH1KD tx inconclusive
COc1ccc(C(C(=O)NC(C)(C)C)N(CCO)C(=O)CCC(=O)Nc2cc(C)on2)cc1 (stereo not drawn)	none
CC(C)(C)c1ccc(-c2nc(C#N)c(NCCCn3ccnc3)o2)cc1	KB-V1 MDR tox inconclusive, HT1080 IDH1KD tx 23.1µM, HT1080-NT tox 20.6µM, IL-1B inflam inh -94.8
O=c1c(Cc2ccc(Cl)cc2Cl)c(O)ccn1CCCN1CCOCC1	none
COc1ccccc1CN(Cc1nc2ccccc2c(=O)[nH]1)C(=O)Nc1ccc(C)cc1	KB-V1 MDR tox 21µM
COc1cc(C(=O)OCC(=O)NC2CCCC2)cc(NC(=O)c2ccco2)c1OC	KB-V1 MDR tox 4.61µM
